Data taken from PMC7862700, “An all-to-all approach to the identification of sequence-specific readers for epigenetic DNA modifications on cytosine”.

Experiments:
Experiment in all cases: DAPPL (digital affinity profiling via proximity ligation, sequencing); 10 mM Tris-HCl pH 7.5, 50 mM NaCl, 1 mM DTT, 4% glycerol, room temperature, 30 min; GST-TFs on glutathione beads, 16-mer random dsDNA library, 0.1% formaldehyde crosslink after washing; high values mean tight binding
FLI1 = molecular target: T1, FLI1 (Homo sapiens, UniProt Q01543 1-452); settings: protein: recombinant; tags: N-terminal GST; dsDNA, one strand shown
T1 sequence: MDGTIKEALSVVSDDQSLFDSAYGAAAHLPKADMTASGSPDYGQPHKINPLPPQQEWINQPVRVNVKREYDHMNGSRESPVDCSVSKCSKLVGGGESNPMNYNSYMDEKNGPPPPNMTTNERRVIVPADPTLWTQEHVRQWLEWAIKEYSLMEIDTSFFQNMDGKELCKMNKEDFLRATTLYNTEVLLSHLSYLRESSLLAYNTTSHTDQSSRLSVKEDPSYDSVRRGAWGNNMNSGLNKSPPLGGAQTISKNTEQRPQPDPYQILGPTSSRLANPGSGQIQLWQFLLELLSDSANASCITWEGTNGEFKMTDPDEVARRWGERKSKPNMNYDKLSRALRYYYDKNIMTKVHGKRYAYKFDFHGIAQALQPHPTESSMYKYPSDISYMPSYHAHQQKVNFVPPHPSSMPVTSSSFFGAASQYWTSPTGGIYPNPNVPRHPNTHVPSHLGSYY
Procedure, shortened: (§1)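 Pools were built from human transcription factors expressed in yeast as GST fusions, captured on glutathione beads and DNA-barcoded, along with a tag-only sample. Incubation with 200 nmole of a 16-mer random double-stranded DNA library lasted 30 min at room temperature in Tris/NaCl/DTT/glycerol buffer, and was followed by washing, 0.1% formaldehyde crosslinking, proximity ligation, PCR amplification and Illumina NextSeq500 sequencing. Binding signal is the quotient of each hexamer's read frequency for a factor and its frequency for the tag-only sample.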

ELK1 = molecular target: T2, ELK1 (Homo sapiens, UniProt P19419 1-428); settings: protein: recombinant; tags: N-terminal GST; dsDNA, one strand shown
T2 sequence: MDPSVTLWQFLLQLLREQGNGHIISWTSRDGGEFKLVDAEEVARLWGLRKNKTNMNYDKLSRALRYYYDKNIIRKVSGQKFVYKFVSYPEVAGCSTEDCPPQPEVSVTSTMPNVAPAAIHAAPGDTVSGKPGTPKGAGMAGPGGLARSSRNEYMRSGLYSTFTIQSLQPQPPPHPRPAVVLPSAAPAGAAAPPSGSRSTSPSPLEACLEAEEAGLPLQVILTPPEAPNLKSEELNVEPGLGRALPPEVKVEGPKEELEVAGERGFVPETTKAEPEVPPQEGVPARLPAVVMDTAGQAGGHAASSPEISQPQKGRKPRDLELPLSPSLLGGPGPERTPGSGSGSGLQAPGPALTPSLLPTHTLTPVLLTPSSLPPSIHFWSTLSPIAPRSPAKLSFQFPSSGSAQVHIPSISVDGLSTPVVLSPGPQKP
Procedure, shortened: as §1

GABPA = molecular target: T3, GABPA (Homo sapiens, UniProt Q06546 1-454); settings: protein: recombinant; tags: N-terminal GST; dsDNA, one strand shown
T3 sequence: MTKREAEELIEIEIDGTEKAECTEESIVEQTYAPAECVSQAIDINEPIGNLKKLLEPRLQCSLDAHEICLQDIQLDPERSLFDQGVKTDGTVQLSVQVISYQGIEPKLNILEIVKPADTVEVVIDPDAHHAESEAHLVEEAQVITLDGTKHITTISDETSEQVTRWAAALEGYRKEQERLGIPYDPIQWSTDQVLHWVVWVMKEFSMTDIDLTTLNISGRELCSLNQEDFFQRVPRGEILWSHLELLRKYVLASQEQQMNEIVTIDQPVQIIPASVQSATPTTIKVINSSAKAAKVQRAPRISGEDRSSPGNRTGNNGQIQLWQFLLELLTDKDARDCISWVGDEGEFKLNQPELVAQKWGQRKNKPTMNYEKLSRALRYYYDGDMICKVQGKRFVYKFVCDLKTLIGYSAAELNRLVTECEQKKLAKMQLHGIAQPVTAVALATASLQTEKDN
Procedure, shortened: as §1

ERG = molecular target: T4, ERG (Homo sapiens, UniProt P11308 1-479); settings: protein: recombinant; tags: N-terminal GST; dsDNA, one strand shown
T4 sequence: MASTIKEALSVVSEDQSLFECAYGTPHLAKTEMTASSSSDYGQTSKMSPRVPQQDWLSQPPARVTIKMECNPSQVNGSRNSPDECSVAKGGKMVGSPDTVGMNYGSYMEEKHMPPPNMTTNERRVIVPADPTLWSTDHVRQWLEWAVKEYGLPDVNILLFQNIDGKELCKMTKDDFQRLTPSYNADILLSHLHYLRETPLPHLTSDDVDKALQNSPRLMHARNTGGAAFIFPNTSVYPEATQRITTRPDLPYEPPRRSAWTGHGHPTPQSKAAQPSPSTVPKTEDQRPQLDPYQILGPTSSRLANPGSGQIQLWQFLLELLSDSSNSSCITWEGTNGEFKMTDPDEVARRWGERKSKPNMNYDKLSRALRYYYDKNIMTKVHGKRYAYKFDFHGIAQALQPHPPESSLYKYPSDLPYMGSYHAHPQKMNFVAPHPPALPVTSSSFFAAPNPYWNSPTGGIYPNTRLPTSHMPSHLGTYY
Procedure, shortened: as §1

ELF1 = ELF1 (Homo sapiens, UniProt P32519 1-619); settings: protein: recombinant; tags: N-terminal GST; dsDNA, one strand shown
Sequence of ELF1 (P32519 whole entry): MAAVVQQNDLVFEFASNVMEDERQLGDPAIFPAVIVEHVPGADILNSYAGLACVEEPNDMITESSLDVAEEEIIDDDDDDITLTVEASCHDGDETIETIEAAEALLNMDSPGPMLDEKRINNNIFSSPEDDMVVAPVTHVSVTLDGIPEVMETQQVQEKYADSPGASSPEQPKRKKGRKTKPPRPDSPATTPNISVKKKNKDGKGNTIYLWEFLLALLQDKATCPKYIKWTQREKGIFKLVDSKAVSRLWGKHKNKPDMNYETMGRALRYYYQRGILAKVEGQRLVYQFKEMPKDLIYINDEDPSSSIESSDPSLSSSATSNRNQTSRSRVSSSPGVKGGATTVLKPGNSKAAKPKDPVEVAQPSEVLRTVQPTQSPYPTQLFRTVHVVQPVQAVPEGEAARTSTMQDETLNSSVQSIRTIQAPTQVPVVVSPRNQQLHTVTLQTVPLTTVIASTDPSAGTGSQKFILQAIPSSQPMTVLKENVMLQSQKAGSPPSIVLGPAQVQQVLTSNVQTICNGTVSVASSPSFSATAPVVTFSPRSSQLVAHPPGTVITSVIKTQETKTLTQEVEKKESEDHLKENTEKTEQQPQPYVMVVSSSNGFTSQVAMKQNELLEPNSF
Procedure, shortened: as §1

EHF = molecular target: T5, EHF (Homo sapiens, UniProt Q9NZC4 1-300); settings: protein: recombinant; tags: N-terminal GST; dsDNA, one strand shown
T5 sequence: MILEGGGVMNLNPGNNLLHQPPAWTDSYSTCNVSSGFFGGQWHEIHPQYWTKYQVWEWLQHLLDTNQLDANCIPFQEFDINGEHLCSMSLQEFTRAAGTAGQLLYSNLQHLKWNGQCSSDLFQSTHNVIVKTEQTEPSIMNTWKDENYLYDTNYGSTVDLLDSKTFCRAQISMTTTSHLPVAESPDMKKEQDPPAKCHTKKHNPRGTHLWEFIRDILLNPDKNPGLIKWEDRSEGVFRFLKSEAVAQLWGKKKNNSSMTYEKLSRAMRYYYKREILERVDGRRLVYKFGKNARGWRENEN
Procedure, shortened: as §1

SPI1 = SPI1 (Homo sapiens, UniProt P17947 1-270); settings: protein: recombinant; tags: N-terminal GST; dsDNA, one strand shown
Procedure, shortened: as §1

SPIB = SPIB (Homo sapiens, UniProt Q01892 1-262); settings: protein: recombinant; tags: N-terminal GST; dsDNA, one strand shown
Sequence of SPIB (Q01892 whole entry): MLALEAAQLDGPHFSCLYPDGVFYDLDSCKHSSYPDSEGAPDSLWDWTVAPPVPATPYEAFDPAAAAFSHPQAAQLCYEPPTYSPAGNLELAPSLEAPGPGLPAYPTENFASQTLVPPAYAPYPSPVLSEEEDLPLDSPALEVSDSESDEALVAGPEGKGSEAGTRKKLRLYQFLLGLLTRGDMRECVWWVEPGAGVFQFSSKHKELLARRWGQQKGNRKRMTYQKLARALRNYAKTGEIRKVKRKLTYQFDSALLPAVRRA
Procedure, shortened: as §1

ELK3 = molecular target: T6, ELK3 (Homo sapiens, UniProt P41970 1-407); settings: protein: recombinant; tags: N-terminal GST; dsDNA, one strand shown
T6 sequence: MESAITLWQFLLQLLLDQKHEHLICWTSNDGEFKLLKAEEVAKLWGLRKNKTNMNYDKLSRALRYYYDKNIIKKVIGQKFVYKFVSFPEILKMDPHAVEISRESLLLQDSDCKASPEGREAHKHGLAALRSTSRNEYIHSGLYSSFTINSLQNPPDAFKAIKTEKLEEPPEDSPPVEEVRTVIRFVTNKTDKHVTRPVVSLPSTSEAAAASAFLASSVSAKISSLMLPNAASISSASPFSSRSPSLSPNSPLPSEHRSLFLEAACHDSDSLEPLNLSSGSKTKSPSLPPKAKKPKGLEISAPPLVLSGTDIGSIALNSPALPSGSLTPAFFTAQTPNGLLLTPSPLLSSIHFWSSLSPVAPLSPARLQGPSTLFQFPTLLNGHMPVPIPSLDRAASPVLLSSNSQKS
Procedure, shortened: as §1

FEV = molecular target: T7, FEV (Homo sapiens, UniProt Q99581 1-238); settings: protein: recombinant; tags: N-terminal GST; dsDNA, one strand shown
T7 sequence: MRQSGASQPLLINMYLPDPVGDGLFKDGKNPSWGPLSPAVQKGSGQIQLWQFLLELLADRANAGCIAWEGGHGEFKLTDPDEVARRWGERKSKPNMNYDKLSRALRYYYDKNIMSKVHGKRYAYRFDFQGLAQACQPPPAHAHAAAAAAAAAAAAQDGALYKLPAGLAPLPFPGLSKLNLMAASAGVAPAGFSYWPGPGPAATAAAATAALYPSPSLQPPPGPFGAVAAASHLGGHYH
Procedure, shortened: as §1

ETV5 = ETV5 (Homo sapiens, UniProt P41161 1-510); settings: protein: recombinant; tags: N-terminal GST; dsDNA, one strand shown
Sequence of ETV5 (P41161 whole entry): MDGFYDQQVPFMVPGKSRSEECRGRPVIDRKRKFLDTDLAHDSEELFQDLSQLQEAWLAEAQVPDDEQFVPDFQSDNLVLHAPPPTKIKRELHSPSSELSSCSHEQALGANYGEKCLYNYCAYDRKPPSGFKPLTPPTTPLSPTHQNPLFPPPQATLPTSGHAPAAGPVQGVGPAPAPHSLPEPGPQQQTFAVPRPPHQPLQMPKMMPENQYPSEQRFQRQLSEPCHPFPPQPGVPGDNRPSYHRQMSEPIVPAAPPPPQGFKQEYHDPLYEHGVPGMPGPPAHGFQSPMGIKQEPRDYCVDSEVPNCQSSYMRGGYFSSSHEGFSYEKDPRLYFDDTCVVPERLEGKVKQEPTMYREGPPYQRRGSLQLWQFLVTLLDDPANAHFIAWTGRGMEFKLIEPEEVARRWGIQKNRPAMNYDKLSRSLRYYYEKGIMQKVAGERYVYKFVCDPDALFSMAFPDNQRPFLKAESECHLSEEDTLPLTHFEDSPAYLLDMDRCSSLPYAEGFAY
Procedure, shortened: as §1

HSF1 = HSF1 (Homo sapiens, UniProt Q00613 1-529); settings: protein: recombinant; tags: N-terminal GST; chain copies: 3; dsDNA, one strand shown
Sequence of HSF1 (Q00613 whole entry): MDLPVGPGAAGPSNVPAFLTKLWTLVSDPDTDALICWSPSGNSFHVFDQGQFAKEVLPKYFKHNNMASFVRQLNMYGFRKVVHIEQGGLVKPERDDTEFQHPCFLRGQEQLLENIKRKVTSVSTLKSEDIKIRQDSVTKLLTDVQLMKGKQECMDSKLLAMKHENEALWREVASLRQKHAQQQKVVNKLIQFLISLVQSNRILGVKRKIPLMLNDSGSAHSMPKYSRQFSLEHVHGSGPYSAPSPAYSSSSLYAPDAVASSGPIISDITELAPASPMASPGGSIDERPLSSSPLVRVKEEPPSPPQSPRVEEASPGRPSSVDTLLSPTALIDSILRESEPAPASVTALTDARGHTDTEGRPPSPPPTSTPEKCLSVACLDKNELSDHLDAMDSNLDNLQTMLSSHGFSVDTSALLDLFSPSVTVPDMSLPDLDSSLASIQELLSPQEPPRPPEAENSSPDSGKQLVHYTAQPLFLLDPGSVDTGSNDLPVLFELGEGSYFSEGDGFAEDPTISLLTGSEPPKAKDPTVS
Procedure, shortened: as §1

SPIC = molecular target: T8, SPIC (Homo sapiens, UniProt Q8N5J4 1-248); settings: protein: recombinant; tags: N-terminal GST; dsDNA, one strand shown
T8 sequence: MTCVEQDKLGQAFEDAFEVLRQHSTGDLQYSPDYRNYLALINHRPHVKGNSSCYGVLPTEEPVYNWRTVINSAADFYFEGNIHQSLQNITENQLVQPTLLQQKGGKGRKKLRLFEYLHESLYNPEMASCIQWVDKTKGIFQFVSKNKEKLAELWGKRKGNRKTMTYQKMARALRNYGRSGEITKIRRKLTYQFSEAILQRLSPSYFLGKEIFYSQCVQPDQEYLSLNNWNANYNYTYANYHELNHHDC
Procedure, shortened: as §1

ELF4 = ELF4 (Homo sapiens, UniProt Q99607 1-663); settings: protein: recombinant; tags: N-terminal GST; dsDNA, one strand shown
Sequence of ELF4 (Q99607 whole entry): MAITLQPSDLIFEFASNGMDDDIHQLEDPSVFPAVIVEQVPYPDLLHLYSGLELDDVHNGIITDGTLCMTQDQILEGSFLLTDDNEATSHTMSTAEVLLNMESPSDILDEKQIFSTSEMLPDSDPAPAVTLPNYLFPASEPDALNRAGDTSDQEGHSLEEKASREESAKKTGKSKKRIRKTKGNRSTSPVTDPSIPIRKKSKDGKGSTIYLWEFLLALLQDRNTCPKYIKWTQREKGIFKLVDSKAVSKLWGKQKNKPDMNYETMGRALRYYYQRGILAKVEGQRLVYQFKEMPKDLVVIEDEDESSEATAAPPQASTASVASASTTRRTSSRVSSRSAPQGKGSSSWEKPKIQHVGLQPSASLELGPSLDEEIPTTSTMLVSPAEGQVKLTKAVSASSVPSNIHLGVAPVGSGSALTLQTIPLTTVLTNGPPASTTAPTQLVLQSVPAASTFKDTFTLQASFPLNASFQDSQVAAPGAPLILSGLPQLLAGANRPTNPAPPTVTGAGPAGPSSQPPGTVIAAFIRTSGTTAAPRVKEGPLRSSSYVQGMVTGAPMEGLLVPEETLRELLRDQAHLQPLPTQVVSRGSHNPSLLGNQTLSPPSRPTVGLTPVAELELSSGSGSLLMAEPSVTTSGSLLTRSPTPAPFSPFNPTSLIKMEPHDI
Procedure, shortened: as §1

ELK4 = molecular target: T9, ELK4 (Homo sapiens, UniProt P28324-2 1-405); settings: protein: recombinant; tags: N-terminal GST; dsDNA, one strand shown
T9 sequence: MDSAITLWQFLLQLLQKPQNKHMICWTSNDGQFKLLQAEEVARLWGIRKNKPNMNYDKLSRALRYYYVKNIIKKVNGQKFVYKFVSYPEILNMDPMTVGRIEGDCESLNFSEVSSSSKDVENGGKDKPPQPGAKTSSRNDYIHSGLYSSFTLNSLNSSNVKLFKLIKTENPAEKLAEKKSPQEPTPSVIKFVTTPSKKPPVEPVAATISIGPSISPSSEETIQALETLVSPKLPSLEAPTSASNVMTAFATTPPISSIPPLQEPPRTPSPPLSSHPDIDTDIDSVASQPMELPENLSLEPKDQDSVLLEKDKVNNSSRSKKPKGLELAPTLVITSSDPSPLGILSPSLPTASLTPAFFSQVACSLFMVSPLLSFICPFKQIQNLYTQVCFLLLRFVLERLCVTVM
Procedure, shortened: as §1

ETV2 = molecular target: T10, ETV2 (Homo sapiens, UniProt O00321 1-342); settings: protein: recombinant; tags: N-terminal GST; dsDNA, one strand shown
T10 sequence: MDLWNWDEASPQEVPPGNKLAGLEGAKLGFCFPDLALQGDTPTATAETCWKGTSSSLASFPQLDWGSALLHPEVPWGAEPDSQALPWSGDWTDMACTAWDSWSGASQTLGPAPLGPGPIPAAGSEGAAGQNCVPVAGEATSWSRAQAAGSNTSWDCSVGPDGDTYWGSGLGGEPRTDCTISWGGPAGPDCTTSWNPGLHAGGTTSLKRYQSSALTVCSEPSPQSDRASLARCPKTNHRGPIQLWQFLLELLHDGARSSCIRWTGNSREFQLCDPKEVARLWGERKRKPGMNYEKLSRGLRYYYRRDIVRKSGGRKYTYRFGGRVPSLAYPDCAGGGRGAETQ
Procedure, shortened: as §1

ELF3 = molecular target: T11, ELF3 (Homo sapiens, UniProt P78545 1-371); settings: protein: recombinant; tags: N-terminal GST; dsDNA, one strand shown
T11 sequence: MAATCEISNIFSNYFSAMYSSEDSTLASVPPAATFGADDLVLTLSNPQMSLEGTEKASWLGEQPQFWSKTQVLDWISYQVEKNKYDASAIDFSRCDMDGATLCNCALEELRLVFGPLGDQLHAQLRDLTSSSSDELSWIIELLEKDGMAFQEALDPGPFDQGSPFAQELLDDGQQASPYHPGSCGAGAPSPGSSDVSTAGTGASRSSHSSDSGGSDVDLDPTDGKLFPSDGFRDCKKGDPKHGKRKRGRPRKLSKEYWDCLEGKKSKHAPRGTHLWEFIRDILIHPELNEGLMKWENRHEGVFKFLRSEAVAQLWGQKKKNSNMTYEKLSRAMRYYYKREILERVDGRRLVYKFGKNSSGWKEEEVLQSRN
Procedure, shortened: as §1

CRX = CRX (Homo sapiens, UniProt O43186 1-299); settings: protein: recombinant; tags: N-terminal GST; dsDNA, one strand shown
Sequence of CRX (O43186 whole entry): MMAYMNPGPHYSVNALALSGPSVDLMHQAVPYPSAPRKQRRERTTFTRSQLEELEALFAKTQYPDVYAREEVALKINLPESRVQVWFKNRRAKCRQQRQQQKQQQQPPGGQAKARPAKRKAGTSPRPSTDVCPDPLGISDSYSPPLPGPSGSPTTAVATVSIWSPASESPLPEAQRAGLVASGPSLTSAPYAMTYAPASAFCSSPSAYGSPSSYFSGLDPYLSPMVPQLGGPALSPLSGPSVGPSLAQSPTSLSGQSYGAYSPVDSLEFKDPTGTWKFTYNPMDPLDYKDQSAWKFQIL
Procedure, shortened: as §1

ETV1 = ETV1 (Homo sapiens, UniProt P50549 1-477); settings: protein: recombinant; tags: N-terminal GST; dsDNA, one strand shown
Sequence of ETV1 (P50549 whole entry): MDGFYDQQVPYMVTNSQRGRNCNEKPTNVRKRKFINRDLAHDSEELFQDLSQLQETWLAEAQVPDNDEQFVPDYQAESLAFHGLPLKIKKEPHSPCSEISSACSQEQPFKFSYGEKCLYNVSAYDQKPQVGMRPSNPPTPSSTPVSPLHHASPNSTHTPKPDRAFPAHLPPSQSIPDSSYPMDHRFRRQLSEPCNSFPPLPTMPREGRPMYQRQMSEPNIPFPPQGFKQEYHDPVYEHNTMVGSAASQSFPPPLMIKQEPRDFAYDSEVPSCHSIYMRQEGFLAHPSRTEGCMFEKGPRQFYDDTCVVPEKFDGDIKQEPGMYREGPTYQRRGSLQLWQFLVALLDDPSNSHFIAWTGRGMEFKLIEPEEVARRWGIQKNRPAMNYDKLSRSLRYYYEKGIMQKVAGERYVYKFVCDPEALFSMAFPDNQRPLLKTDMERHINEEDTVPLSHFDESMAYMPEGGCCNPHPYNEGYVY
Procedure, shortened: as §1

TCCCGT was tested, and the binding signal (FLI1) was 1.24 fold enrichment (6-mer frequency, TF over GST control), the binding signal (ELK1) was 1.23 fold enrichment (6-mer frequency, TF over GST control) and the binding signal (GABPA) was 1.26 fold enrichment (6-mer frequency, TF over GST control). The binding signal (ERG) was 1.37 fold enrichment (6-mer frequency, TF over GST control), the binding signal (ELF1) was 1.26 fold enrichment (6-mer frequency, TF over GST control) and the binding signal (EHF) was 1.35 fold enrichment (6-mer frequency, TF over GST control). The binding signal (SPI1) was 1.43 fold enrichment (6-mer frequency, TF over GST control), the binding signal (SPIB) was 1.3 fold enrichment (6-mer frequency, TF over GST control) and the binding signal (ELK3) was 1.3 fold enrichment (6-mer frequency, TF over GST control). For the same sequence, the binding signal (FEV) was 1.3 fold enrichment (6-mer frequency, TF over GST control), the binding signal (ETV5) was 1.38 fold enrichment (6-mer frequency, TF over GST control) and the binding signal (HSF1) was 1.35 fold enrichment (6-mer frequency, TF over GST control). The binding signal (SPIC) was 1.28 fold enrichment (6-mer frequency, TF over GST control), the binding signal (ELF4) was 1.23 fold enrichment (6-mer frequency, TF over GST control) and the binding signal (ELK4) was 1.41 fold enrichment (6-mer frequency, TF over GST control). The binding signal (ETV2) was 1.29 fold enrichment (6-mer frequency, TF over GST control), the binding signal (ELF3) was 1.37 fold enrichment (6-mer frequency, TF over GST control) and the binding signal (CRX) was 1.18 fold enrichment (6-mer frequency, TF over GST control). The binding signal (ETV1) was 1.3 fold enrichment (6-mer frequency, TF over GST control).
